PubChem BioAssay (NCATS)
Where “and” joins values, the source holds several entries; their conditions need not be identical. Identical values can stand only once. Inconclusive results are not listed. Where a call stands in place of a potency, no number is given. Calls of active or inactive are those of the source. Calls come from the whole dose curve; as a rule, active = well fitted inhibition curve with a large enough effect; inconclusive = small, poorly fitted or top-dose-only effect; inactive = flat fitted curve, though single readings scatter. Where a SMILES comes first, the peptide text is derived from it. [ ]: non-standard residue; d: D form. pGlu = O=C1CC[C@@H](C(=O)O)N1; Thz = O=C(O)[C@@H]1CSCN1

Columns and labels:
Assay in all cases: qHTS profiling for inhibitors of Plasmodium falciparum proliferation (AID 504749); note: nearly all actives have a fitted effect of over 60% in size
Conditions in all cases: P. falciparum in erythrocytes, SYBR Green DNA, 72 h; series mostly up to 28.7 µM
DIV30 = system: DIV30
Method in brief: (§1)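 SYBR Green fluorescence of parasite DNA, read after lysis and overnight dark incubation, measured growth over 72 h in erythrocyte culture at 0.3% parasitemia and 2.5% hematocrit. Data normalised to DMSO and 0.29 uM artemisinin, with plate-drift correction.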

Dd2 = system: Dd2
Method in brief: as §1

ECU = system: ECU
Method in brief: as §1

FAB9 = system: FAB9
Method in brief: as §1

GB4 = system: GB4
Method in brief: as §1

HB3 = system: HB3
Method in brief: as §1

ICS = system: ICS
Method in brief: as §1

JCK = system: JCK
Method in brief: as §1

N140 = system: N140
Method in brief: as §1

P93_24 = system: P93_24
Method in brief: as §1
Potency is the fitted concentration of half-maximal effect.

Structure (SMILES)	Potency (DIV30)	Potency (Dd2)	Potency (ECU)	Potency (FAB9)	Potency (GB4)	Potency (HB3)	Potency (ICS)	Potency (JCK)	Potency (N140)	Potency (P93_24)
O=C(O)[C@H](CC(=O)N1C[C@H]2CCCC[C@H]2C1)Cc1ccccc1	inactive	inactive	inactive	inactive	inactive	inactive	inactive	inactive	inactive	inactive
COc1cc2c3cc1Oc1cc(ccc1O)C[C@@H]1c4c(cc(OC)c(O)c4Oc4ccc(cc4)C[C@@H]3N(C)CC2)CC[N+]1(C)C	inactive	inactive	inactive	inactive	inactive	inactive	inactive	inactive	inactive	inactive
O=C(O)c1ccccc1Nc1cccc(C(F)(F)F)c1	inactive	inactive	inactive	inactive	inactive	inactive	inactive	inactive	inactive	inactive
Cc1c(Nc2ncccc2C(=O)O)cccc1C(F)(F)F	inactive	inactive	inactive	inactive	inactive	inactive	inactive	inactive	inactive	inactive
CCCCCCOc1ccccc1C(N)=O	inactive	inactive	inactive	inactive	inactive	inactive	inactive	inactive	inactive	inactive
O=C(Nc1ccc(C(=O)O)c(O)c1)c1ccccc1	inactive	inactive	inactive	inactive	inactive	inactive	inactive	inactive	inactive	
CC1(C)S[C@@H]2[C@H](NC(=O)[C@H](NC(=O)N3CCN(S(C)(=O)=O)C3=O)c3ccccc3)C(=O)N2[C@H]1C(=O)O	inactive	inactive	inactive	inactive	inactive	inactive	inactive	inactive	inactive	inactive
Cc1ccc(C(=O)c2ccc(CC(=O)O)n2C)cc1	inactive	inactive	inactive	inactive	inactive	inactive	inactive	inactive	inactive	inactive
O=C1CC[C@@H](C(=O)N2CSC[C@H]2C(=O)O)N1 ([pGlu]-[Thz]-OH)	inactive	inactive	inactive	inactive	inactive	inactive	inactive	inactive	inactive	inactive
Cc1ccccc1CNc1ncnc2c1ncn2C1OC(CO)C(O)C1O (stereo not drawn)	inactive	inactive	inactive	inactive	inactive	inactive	inactive	inactive	inactive	inactive
C#C[C@]1(O)CC[C@H]2[C@@H]3CCc4cc(O)ccc4[C@H]3CC[C@@]21C	inactive	inactive	inactive	inactive	inactive	inactive	inactive	inactive	inactive	inactive
O=C(O)/C=C/C(O)c1ccc(Cl)cc1 (stereo not drawn)	inactive	inactive	inactive	inactive	inactive	inactive	inactive	inactive	inactive	inactive
O=C(O)COc1ccc(C(=O)c2cccs2)c(Cl)c1Cl	inactive	inactive	inactive	inactive	inactive	inactive	inactive	inactive	inactive	inactive
Nc1c(CC(=O)O)cccc1C(=O)c1ccc(Br)cc1	inactive	inactive	inactive	inactive	inactive	inactive	inactive	inactive	inactive	inactive
O=C(OCc1ccccc1)c1ccccc1	inactive	inactive	inactive	inactive	inactive	inactive	inactive	inactive	inactive	inactive
[O-][n+]1ccccc1SSc1cccc[n+]1[O-]	1.2 µM (active)	0.891 µM (active)	1.12 µM (active)	1.58 µM (active)	0.757 µM (active)	0.891 µM (active)	0.794 µM (active)	4.47 µM (active)	0.708 µM (active)	1 µM (active)
CCCCC[C@H](O)/C=C/[C@@H]1[C@@H](C/C=C\CCCC(=O)O)[C@@H](O)C[C@H]1O	inactive	inactive	inactive	inactive	inactive	inactive	inactive	inactive	inactive	inactive
Cc1[nH]cnc1CN1CCc2c(c3ccccc3n2C)C1=O	inactive	inactive	inactive	inactive	inactive	inactive	inactive	inactive	inactive	inactive
c1ccc2sc(SSc3nc4ccccc4s3)nc2c1	inactive	inactive	inactive	inactive	inactive	inactive	inactive	inactive	inactive	inactive
CC1OC1P(=O)(O)O (stereo not drawn)	inactive	inactive	inactive	inactive	inactive	inactive	inactive	inactive	inactive	inactive
CC1(C)C[C@@H]1C(=O)N/C(=C\CCCCSC[C@H](N)C(=O)O)C(=O)O	inactive	inactive	inactive	inactive	inactive	inactive	inactive	inactive	inactive	inactive
Cc1ccc(O)c(-n2nc3ccccc3n2)c1	inactive	inactive	inactive	inactive	inactive	inactive	inactive	inactive	inactive	inactive
CC(C(=O)O)c1ccc2c(c1)[nH]c1ccc(Cl)cc12 (stereo not drawn)	inactive	inactive	inactive	inactive	inactive	inactive	inactive	inactive	inactive	inactive

Structure (SMILES)	Potency (DIV30)	Potency (Dd2)	Potency (ECU)	Potency (FAB9)	Potency (GB4)	Potency (HB3)	Potency (ICS)	Potency (JCK)	Potency (N140)	Potency (P93_24)
CCCCCCCCCCCCCCCCCC(=O)O	inactive	inactive	inactive	inactive	inactive	inactive	inactive	inactive	inactive	inactive
O=C(O)[C@H](O)[C@@H](O)[C@H](O)[C@H](O)CO	inactive	inactive	inactive	inactive	inactive	inactive	inactive	inactive	inactive	inactive
O=C(O)Cc1ccc(-c2ccccc2)cc1	inactive	inactive	inactive	inactive	inactive	inactive	inactive	inactive	inactive	inactive
CCCCCC[C@@H](O)C/C=C\CCCCCCCC(=O)O	inactive	inactive	inactive	inactive	inactive	inactive	inactive	inactive	inactive	inactive
C=CC(N)CCC(=O)O (stereo not drawn)	inactive	inactive	inactive	inactive	inactive	inactive	inactive	inactive	inactive	inactive
CCCOC(=O)c1ccc(O)cc1	inactive	inactive	inactive	inactive	inactive	inactive	inactive	inactive	inactive	inactive
Nc1ccc(C(=O)O)c(O)c1	inactive	inactive	inactive	inactive	inactive	inactive	inactive	inactive	inactive	inactive
CN1CCN(c2cc3c(nn2)Oc2ccccc2N3C)CC1	inactive	inactive	inactive	inactive	inactive	inactive	inactive	inactive	inactive	inactive
Nc1ccc(O)c(C(=O)O)c1	inactive	inactive	inactive	inactive	inactive	inactive	inactive	inactive	inactive	
CCOc1ccc2nc(S(N)(=O)=O)sc2c1	inactive	inactive	inactive	inactive	inactive	inactive	inactive	inactive	inactive	
CCC1C(=O)OCC1Cc1cncn1C (stereo not drawn)	inactive	inactive	inactive	inactive	inactive	inactive	inactive	inactive	inactive	inactive
CCCCCCCCCCCCCCCC(=O)OC(C)C	inactive	inactive	inactive		inactive	inactive	inactive	inactive	inactive	inactive
CCCSc1ccc2nc(NC(=O)OC)[nH]c2c1		inactive	inactive	inactive	inactive	inactive	inactive	inactive	inactive	inactive
O=C(O)c1cc(O)c(O)c(O)c1	inactive		inactive			inactive				
CN1[C@@H]2CC[C@H]1CC(OC(c1ccccc1)c1ccccc1)C2 (stereo partly drawn)		6.31 µM (active)		inactive	8.49 µM (active)	inactive	10 µM (active) and 11.2 µM (active)	11.2 µM (active)		
C=C(Nc1ccc(OCC)cc1)Nc1ccc(OCC)cc1	inactive	inactive	inactive	inactive		inactive	inactive	inactive	inactive	inactive
Nc1cc(-c2ccncc2)c[nH]c1=O	inactive	inactive	inactive	inactive	inactive	inactive	inactive	inactive	inactive	inactive
O=C(CCN1CCN(CCO)CC1)N1c2ccccc2Sc2ccc(C(F)(F)F)cc21		11.2 µM (active)		inactive			11.2 µM (active)	inactive	12.6 µM (active)	12.6 µM (active)
Cc1cc(O)c2ccccc2c1O	inactive		inactive	inactive		inactive		inactive	inactive	inactive
COc1ccc(/C=C/C(=O)Nc2ccccc2C(=O)O)cc1OC		inactive	inactive	inactive		inactive	inactive	inactive	inactive	inactive
C=CCN1C(=O)C(CC(C)C)NC1=S (stereo not drawn)	inactive	inactive	inactive	inactive	inactive	inactive	inactive	inactive	inactive	inactive
NC(=O)C(c1ccccc1)(c1ccccc1)[C@@H]1CCN(CCc2ccc3c(c2)CCO3)C1		5.01 µM (active)		inactive		inactive	7.08 µM (active)	inactive		
CC(N)C(=O)OC(C)(C)Cc1ccc(Cl)cc1 (stereo not drawn)		7.94 µM (active)		inactive	5.36 µM (active)	inactive		inactive		

Structure (SMILES)	Potency (DIV30)	Potency (Dd2)	Potency (ECU)	Potency (FAB9)	Potency (GB4)	Potency (HB3)	Potency (ICS)	Potency (JCK)	Potency (N140)	Potency (P93_24)
COc1cc(/C=C/C(=O)N2CCN(CC(=O)N3CCCC3)CC2)cc(OC)c1OC		inactive		inactive	inactive	inactive	11.2 µM (active)	inactive		
COc1ccc(-c2cc(=S)ss2)cc1		inactive	12.6 µM (active)	inactive	inactive	inactive	7.94 µM (active)	inactive	inactive	
COc1cc(CNC(=O)CCCC/C=C/C(C)C)ccc1O		inactive	inactive	inactive	inactive	inactive	inactive	inactive	inactive	inactive
C[S+](CC[C@H](N)C(=O)O)C[C@H]1O[C@@H](n2cnc3c(N)ncnc32)[C@H](O)[C@@H]1O (stereo partly drawn)	inactive	inactive		inactive	inactive	inactive	inactive	inactive	1 µM (active)	
CN1[C@@H](CC(=O)c2ccccc2)CCC[C@H]1C[C@H](O)c1ccccc1		10 µM (active)		inactive	10.7 µM (active)	inactive	11.2 µM (active)		17.8 µM (active)	
Cc1nc2ccccc2n1Cc1ccc(Cl)cc1	inactive	inactive		inactive				inactive		inactive
CC(=O)[C@]1(O)Cc2c(O)c3c(c(O)c2[C@@H](O[C@H]2C[C@H](N)[C@H](O)[C@H](C)O2)C1)C(=O)c1c(O)cccc1C3=O		3.16 µM (active)			4.78 µM (active)	7.94 µM (active)	2 µM (active)	11.2 µM (active)	10 µM (active)	7.94 µM (active)
CCCC(=O)OC[C@@H](OC(=O)CCC)[C@@H](OC(=O)CCC)[C@H](Cn1c2nc(=O)[nH]c(=O)c-2nc2cc(C)c(C)cc21)OC(=O)CCC	inactive	11.2 µM (active)						inactive		
O=C(/C=C/c1ccccc1)NCCO	inactive	inactive	inactive	inactive	inactive	inactive	inactive	inactive	inactive	inactive
CC1(C)[C@@H](O)CC[C@]2(C)[C@H]3C(=O)C=C4[C@@H]5C[C@@](C)(C(=O)O)CC[C@]5(C)CC[C@@]4(C)[C@]3(C)CC[C@@H]12	inactive	inactive	inactive	inactive	inactive	inactive	inactive	inactive	inactive	inactive
CCOC(=O)c1ccccc1O	inactive	inactive	inactive	inactive	inactive	inactive	inactive	inactive	inactive	inactive
CN(C)c1ccc(C(=C2C=CC(=[N+](C)C)C=C2)c2ccccc2)cc1		11.2 µM (active)		inactive	4.26 µM (active)	11.2 µM (active)	2.24 µM (active)	inactive		10 µM (active)
CN1[C@@H]2CC[C@H]1CC(OC(=O)C(CO)c1ccccc1)C2 (stereo partly drawn)		inactive	inactive	inactive	inactive	inactive	inactive	inactive	inactive	inactive
O=c1[nH]c2ccccc2n1CCCN1CCN(C(c2ccccc2)c2ccccc2)CC1		11.2 µM (active)		inactive	13.5 µM (active)	inactive	7.94 µM (active)	inactive	11.2 µM (active)	
Oc1c(Br)cc(Br)c2cccnc12	inactive	inactive	inactive	inactive	inactive	inactive		inactive	inactive	inactive
O=C1CN(/N=C/c2ccc(-c3ccc([N+](=O)[O-])cc3)o2)C(=O)N1	inactive	inactive	inactive	inactive		inactive	inactive	inactive	inactive	
Clc1ccccc1-c1nc(-c2ccncc2)no1	inactive	inactive		inactive	inactive	inactive		inactive		
COc1cc(/C=C/C(=O)CC(=O)/C=C/c2ccc(O)c(OC)c2)ccc1O	13.5 µM (active)	12.6 µM (active)	1 µM (active)	inactive	12 µM (active)			inactive		
N=c1ccn2c(n1)O[C@H]1[C@H](O)[C@@H](CO)O[C@H]12	inactive	inactive	inactive	inactive	inactive	inactive	inactive	inactive	inactive	inactive
COC(=O)C1=C(C)NC(C)=C(C(=O)OCC(C)C)C1c1ccccc1[N+](=O)[O-] (stereo not drawn)	16.9 µM (active)		10 µM (active)		12 µM (active)		3.55 µM (active)			10 µM (active)
c1ccc2sc(SN3CCOCC3)nc2c1	inactive			inactive	inactive	inactive	12.6 µM (active)	inactive		
C=CCCCCCCCCC(=O)O	inactive	inactive	inactive	inactive	inactive	inactive	inactive	inactive	inactive	inactive
CCCCCCCCCCCC(=O)[O][Sn]([CH2]CCC)([CH2]CCC)[O]C(=O)CCCCCCCCCCC	inactive	inactive	inactive	inactive	inactive	inactive		inactive	inactive	inactive
